Calls of active or inactive are those of the source. Unless noted, how the calls were made is not given here.
What was measured:
[1] = resazurin metabolic signal in HepG2 cells – cell-based, resazurin fluorescence, 24 h, PK04 Diversity Set, profiling panel (AID 1172); details: HepG2 viability, higher = more signal; further: test concentration not given here
[2] = budding yeast growth changes without added modifier – OD600, strain BY4716, 24 h, basal condition, primary screen (AID 1173); details: S. cerevisiae BY4716 growth, OD600, 24 h; higher = more signal, called active from +8 up or from −8 down
[3] = viability profiling in MM1S myeloma cells – cell-based, resazurin fluorescence, basal, 24 h, PK04 Diversity Set, profiling panel (AID 1174); details: higher = more signal, called active from +8 up or from −8 down;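 further: MM1S multiple myeloma cell line; test concentration not given here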
[4] = biological target: Dihydroorotate dehydrogenase (quinone), mitochondrial (Plasmodium falciparum (isolate 3D7)) (UniProt Q08210); test: inhibition of P. falciparum DHODH – biochemical, C-terminal His tag, absorbance 600 nm, primary screen (AID 1175); details: PfDHODH enzyme, DCIP absorbance 600 nm; higher = more signal, called active from +8 up or from −8 down;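 further: recombinant parasite enzyme with a five histidine tag at its C terminus; test concentration not given here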
[5] = inhibition of PAO1 biofilm formation – strain PAO1, LB-PBS medium, absorbance 600 nm, primary screen (AID 1176); further: test concentration not given here; details: P. aeruginosa PAO1 growth/biofilm, A600, 12 h; higher = more signal
[6] = growth modulation of vineyard yeast isolate – strain RM11-1a, OD600, basal, 24 h, primary screen (AID 1177);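 further: cultures grown under basal conditions with no added stressor; test concentration not given here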; details: S. cerevisiae RM11-1a growth, OD600, 24 h; higher = more signal, called active from +8 up or from −8 down
[7] = growth of efflux-deficient E. coli DRC39 – strain DRC39, OD650, 24 h, E. coli filamentation inducers, primary screen (AID 1178);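 further: growth measured as culture turbidity by optical density at 650 nm; test concentration not given here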; details: E. coli DRC39 acrAB, higher = more signal, called active from +8 up or from −8 down
[8] = growth of efflux-deficient E. coli DRC39 – strain DRC39, OD650, 48 h, E. coli filamentation inducers, primary screen (AID 1179);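 further: screen aims at cell division blockers that make cells filament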; details: E. coli DRC39 delta-acrAB growth, higher = more signal, called active from +8 up or from −8 down
[9] = viability profiling in RPMI8226 myeloma cells – cell-based, resazurin fluorescence, basal, 24 h, PK04 Diversity Set, profiling panel (AID 1180); details: higher = more signal;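 further: RPMI8826 multiple myeloma cell line at 5000 cells per well; test concentration not given here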
[10] = biological target: E3 ubiquitin-protein ligase XIAP (Homo sapiens) (UniProt P98170); test: small molecules binding XIAP protein – biophysical, small-molecule microarray, fluorescence 635 nm, primary screen (AID 1181); details: higher = more signal;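 further: score merges 667 nm emission and signal to noise over triplicate slides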
Chain of E3 ubiquitin-protein ligase XIAP (Homo sapiens) (P98170 whole entry, looked up): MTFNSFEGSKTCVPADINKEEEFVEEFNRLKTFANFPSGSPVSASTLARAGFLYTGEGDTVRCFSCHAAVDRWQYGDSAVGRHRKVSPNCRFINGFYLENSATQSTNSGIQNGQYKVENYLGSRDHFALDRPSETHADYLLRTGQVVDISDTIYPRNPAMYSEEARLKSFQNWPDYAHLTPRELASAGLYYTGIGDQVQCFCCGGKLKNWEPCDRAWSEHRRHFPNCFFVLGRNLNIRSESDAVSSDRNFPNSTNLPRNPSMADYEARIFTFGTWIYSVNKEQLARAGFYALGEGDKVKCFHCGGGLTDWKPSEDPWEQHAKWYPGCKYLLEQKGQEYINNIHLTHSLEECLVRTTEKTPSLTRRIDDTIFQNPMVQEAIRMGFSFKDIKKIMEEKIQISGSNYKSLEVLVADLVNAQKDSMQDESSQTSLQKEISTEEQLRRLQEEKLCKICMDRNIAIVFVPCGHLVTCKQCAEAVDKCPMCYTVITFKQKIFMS

Chain of Dihydroorotate dehydrogenase (quinone), mitochondrial (Plasmodium falciparum (isolate 3D7)) (Q08210 whole entry, looked up): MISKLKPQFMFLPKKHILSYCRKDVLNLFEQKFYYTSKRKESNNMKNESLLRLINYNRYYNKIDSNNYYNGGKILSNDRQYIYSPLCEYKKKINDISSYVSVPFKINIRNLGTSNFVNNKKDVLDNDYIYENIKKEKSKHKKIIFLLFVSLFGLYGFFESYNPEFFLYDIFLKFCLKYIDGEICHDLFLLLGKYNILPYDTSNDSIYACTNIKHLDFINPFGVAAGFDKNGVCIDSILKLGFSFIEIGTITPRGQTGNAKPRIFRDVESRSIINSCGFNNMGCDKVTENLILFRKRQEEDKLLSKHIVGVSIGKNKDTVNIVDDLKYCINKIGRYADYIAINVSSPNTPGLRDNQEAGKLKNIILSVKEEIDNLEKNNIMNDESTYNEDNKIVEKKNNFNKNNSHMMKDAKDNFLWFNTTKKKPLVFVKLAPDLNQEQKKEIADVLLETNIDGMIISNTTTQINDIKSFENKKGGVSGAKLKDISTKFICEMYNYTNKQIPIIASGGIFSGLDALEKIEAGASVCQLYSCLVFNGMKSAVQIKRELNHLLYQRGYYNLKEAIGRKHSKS

Row | Compound | z-score [1] | z-score [2] | z-score [3] | composite z-score [4] | z-score [5] | z-score [6] | z-score [7] | z-score [8] | z-score [9] | composite z-score [10]
1 | CCN1C(=O)[C@H]2[C@H]3[C@H](O)[C@H](O)CC(=NO[C@@H](C)c4cc(-c5c(C)cc(C)cc5C)no4)[C@@H]3CC[C@H]2C1=O | 0.0416 | -2.13 (inactive) | -0.69 (inactive) | -0.126 (inactive) | 0.0646 (inactive) | 0.0564 (inactive) | 0.767 (inactive) | 0.596 (inactive) | -0.835 | -0.102
2 | CO[C@@H]1COC(=O)[C@@H]2CCCN2C(=O)[C@@H](C)COC(=O)CCC[C@H]1C | -0.668 | -0.482 (inactive) | -0.27 (inactive) | -1.47 (inactive) | -0.197 (inactive) | -2.66 (inactive) | -0.0549 (inactive) | -0.0609 (inactive) | -0.304 | 0.134
3 | CCOC(=O)NN=C1C[C@@H](O)[C@@H](O)[C@@H]2[C@@H]3C(=O)N(C[C@@H]4CCCO4)C(=O)[C@@H]3CC[C@H]12 | 0.0254 | 0.197 (inactive) | -0.841 (inactive) | -1.36 (inactive) | -0.495 (inactive) | -0.396 (inactive) | 0.213 (inactive) | 0.626 (inactive) | -0.248 | -0.02
4 | CCOC(=O)[C@H](CC(C)C)NC(=O)CCC1CC(OC(=O)NCc2ccc3c(c2)OCO3)CC2(CCCC(COC(=O)NCCOc3ccccc3)O2)O1 (stereo not given in full) | -0.167 | 0.592 (inactive) | 0.691 (inactive) | 0.0657 (inactive) | -0.564 (inactive) | 1.21 (inactive) | -0.0466 (inactive) | -0.875 (inactive) | 0.632 | 0.154
5 | CCN1C(C)=C(C(=O)OC)[C@@H](c2ccccc2)N2C(=O)[C@](O)(C(=O)OC)CC(C(C)=O)=C12 | -0.0348 | -1.38 (inactive) | 0.136 (inactive) | -1.27 (inactive) | -0.242 (inactive) | -0.695 (inactive) | 0.538 (inactive) | 0.866 (inactive) | -0.11 | 0.0264
6 | CC(=O)OC[C@H]1O[C@H](CC=NOCC[C@@H]2C=C[C@H](OC(C)=O)[C@@H](COC(C)=O)O2)C=C[C@@H]1OC(C)=O | 0.149 | 0.0167 (inactive) | 0.0092 (inactive) | -0.0986 (inactive) | 0.229 (inactive) | 0.0282 (inactive) | 0.847 (inactive) | 0.66 (inactive) | 0.117 | 0.287
7 | CCCNC(=O)OC[C@H]1O[C@H](CCON=C2C[C@@H](O)[C@@H](O)[C@@H]3[C@@H]4C(=O)N(CC)C(=O)[C@@H]4CC[C@@H]23)C=C[C@@H]1Oc1ccc(OC)cc1 | -0.57 | 0.0913 (inactive) | -0.791 (inactive) | -0.384 (inactive) | 0.429 (inactive) | -0.32 (inactive) | 0.74 (inactive) | 0.658 (inactive) | -1.02 | -0.281
8 | CC=CC1=C(CO)[C@H](O)[C@H]2O[C@H]2[C@@H]1O | -0.504 | -0.299 (inactive) | 0.133 (inactive) | 0.781 (inactive) | -0.102 (inactive) | 0.39 (inactive) | 0.615 (inactive) | -0.442 (inactive) | 0.694 | -0.204
9 | COC(=O)CC=C[C@@H](C)[C@@H](C=NOC[C@@H](C)[C@H](OCc1ccccc1)C(C)C)OC | -1.01 | 0.285 (inactive) | 0.405 (inactive) | 0.957 (inactive) | -0.892 (inactive) | 0.169 (inactive) | -0.213 (inactive) | -0.442 (inactive) | -0.286 | -0.118
10 | C[C@H]1CC[C@H]2C(=O)OC(COc3ccc(C(C)(C)C)cc3)CN2[C@@H]1c1ccc(Br)cc1 (stereo not given in full) | 0.272 | -4.88 (inactive) | 0.283 (inactive) | -0.673 (inactive) | 1.18 (inactive) | -0.249 (inactive) | 1.22 (inactive) | 0.662 (inactive) | -0.317 | -0.173
11 | O=C1[C@H]2[C@H]3[C@H](O)[C@H](O)CC(=NO[C@@H]4O[C@H](CO)[C@@H](O)[C@H](O)[C@H]4O)[C@@H]3CC[C@H]2C(=O)N1C[C@@H]1CCCO1 | -0.0979 | -2.29 (inactive) | -0.589 (inactive) | -2.39 (inactive) | -0.589 (inactive) | -0.633 (inactive) | 0.564 (inactive) | 0.172 (inactive) | 0.062 | -0.152
12 | COC(=O)CC=C[C@@H](C)[C@@H](C=NOC[C@@H](C)[C@H](OCc1ccccc1)C(C)C)NS(=O)(=O)c1ccc(C)cc1 | -1 | -0.0668 (inactive) | -0.562 (inactive) | 1.07 (inactive) | -0.291 (inactive) | 0.391 (inactive) | -0.247 (inactive) | -1.18 (inactive) | 0.0833 | -0.0844
13 | COC(=O)CC=C[C@@H](C)[C@@H](C=NOC(C)CN1CCCc2nc(C)c(C)cc21)NS(=O)(=O)c1ccc(C)cc1 (stereo not given in full) | -0.566 | 0.21 (inactive) | -0.47 (inactive) | 0.899 (inactive) | 0.253 (inactive) | 0.253 (inactive) | 0.157 (inactive) | -0.0007 (inactive) | -1.32 | 0.222
14 | CCOC(=O)CCN1C(=O)[C@H]2[C@H]3[C@H](O)[C@H](O)CC(=NO[C@@H]4O[C@H](CO)[C@@H](O)[C@H](O)[C@H]4O)[C@H]3CC[C@H]2C1=O | -0.228 | 0.87 (inactive) | -0.433 (inactive) | 0.29 (inactive) | -0.483 (inactive) | -0.402 (inactive) | -0.739 (inactive) | -0.0907 (inactive) | -0.162 | 0.106
15 | Cc1ccc2[nH]c3nc(CCCn4ccnc4-c4ccccc4)nnc3c2c1 | -0.256 | -0.104 (inactive) | -1.15 (inactive) | 0.411 (inactive) | 0.0737 (inactive) | -0.212 (inactive) | 0.164 (inactive) | 0.183 (inactive) | -0.976 | -0.119
16 | CON(C)C(=O)c1nnc2c(n1)[nH]c1ccccc12 | -0.244 | 0.304 (inactive) | 0.322 (inactive) | -0.306 (inactive) | 0.131 (inactive) | -0.915 (inactive) | 0.593 (inactive) | 0.572 (inactive) | 0.492 | 0.273
17 | C=CC[C@@H]1C=C[C@H](ON=C2C[C@@H](O)[C@@H](O)[C@@H]3[C@@H]4C(=O)N(CC)C(=O)[C@@H]4CC[C@@H]23)[C@@H](CO)O1 | -1.05 | -0.099 (inactive) | -0.415 (inactive) | -2.18 (inactive) | -0.0781 (inactive) | -0.466 (inactive) | -0.939 (inactive) | -1.5 (inactive) | -0.216 | -0.289
18 | CCN1C(=O)[C@H]2[C@H]3[C@H](O)[C@H](O)CC(=NOCC=C(C)CCC=C(C)C)[C@@H]3CC[C@H]2C1=O | -0.623 | -6.59 (inactive) | -0.719 (inactive) | -1.16 (inactive) | -0.446 (inactive) | -0.29 (inactive) | 0.42 (inactive) | -0.731 (inactive) | -0.517 | 0.155
19 | O=C1[C@H]2[C@H]3[C@H](O)[C@H](O)CC(=NOC[C@@H](O)COCc4ccco4)[C@@H]3CC[C@H]2C(=O)N1Cc1ccc2c(c1)OCO2 | 0.351 | 0.182 (inactive) | -0.524 (inactive) | -0.395 (inactive) | 0.0578 (inactive) | 0.865 (inactive) | 0.764 (inactive) | 1.29 (inactive) | 0.501 | -0.148
20 | CO[C@@H]1COC(=O)CC=C[C@H](C)[C@H](OC)COC(=O)[C@@H]2CCCN2C(=O)CC=C[C@H]1C | -0.144 | -1.17 (inactive) | 0.918 (inactive) | -0.222 (inactive) | -1.33 (inactive) | -0.203 (inactive) | 0.422 (inactive) | -0.0617 (inactive) | 0.306 | -0.02
21 | O=C1[C@H]2[C@H]3[C@H](O)[C@H](O)CC(=NOCc4ccccc4)[C@@H]3CC[C@H]2C(=O)N1c1cccc(Oc2ccccc2)c1 | 0.363 | 0.204 (inactive) | -0.857 (inactive) | -0.0818 (inactive) | 0.741 (inactive) | 0.056 (inactive) | 0.796 (inactive) | 1.4 (inactive) | 0.173 | -0.15
22 | COC(=O)[C@@H]1CC[C@H](C)[C@@H](c2ccc(C)cc2)N1C(=O)c1ccc(C=NOC[C@H]2O[C@H](c3ccccc3)C=C[C@@H]2Oc2ccc(OC)cc2)cc1 | 0.158 | 0.856 (inactive) | -0.0983 (inactive) | 0.13 (inactive) | 0.0282 (inactive) | 0.386 (inactive) | -0.469 (inactive) | -0.499 (inactive) | 0.539 | -0.0773
23 | CO[C@H]1COC(=O)[C@H](CCSC)NC(=O)CC=C[C@@H](C)[C@H](OC)COC(=O)[C@@H](OCc2ccccc2)C=C[C@@H]1C | 0.81 | -0.41 (inactive) | -0.059 (inactive) | -0.611 (inactive) | -1.38 (inactive) | -0.208 (inactive) | 0.345 (inactive) | 0.238 (inactive) | 0.519 | -0.0965
24 | CCCNC(=O)OC[C@H]1O[C@H](CCON=C[C@@H](NS(=O)(=O)c2ccc(C)cc2)[C@H](C)C=CCC(=O)OC)C=C[C@@H]1Oc1ccc(OC)cc1 | -0.765 | 0.0177 (inactive) | 0.0958 (inactive) | 0.216 (inactive) | 0.311 (inactive) | -0.803 (inactive) | 0.101 (inactive) | -0.138 (inactive) | 0.732 | -0.207
25 | CC(C)CON=C1[C@H]2CCn3c(=O)n(C)c(=O)n3[C@H]2[C@H](O)[C@@H]2O[C@H]12 | -0.423 | 0.0789 (inactive) | 0.0226 (inactive) | -0.764 (inactive) | -0.425 (inactive) | -0.353 (inactive) | -0.0374 (inactive) | -0.0718 (inactive) | -0.347 | -0.117
26 | C[C@@H]1CC[C@@H](C(=O)O)N[C@H]1c1cccc(N2CCOCC2)c1 | 0.764 | -1.62 (inactive) | 0.7 (inactive) | 0.18 (inactive) | 0.143 (inactive) | -0.206 (inactive) | 1.32 (inactive) | 1.13 (inactive) | 0.198 | 0.13
